Bioassay records as filed in PubChem BioAssay.
ZTA DNA inh – ZTA (EBV) inhibition in EBNA-1 counter-screen. inhibition, % at 11 µM. AID 2234. ZTA-DNA binding, fluorescence polarization. 320,000 tested, 0.15% active; in the data active = inhibition above about 33%
Keap1-Nrf2 PPI – inhibitors of human Keap1-Nrf2 protein-protein interaction; Keap1 Kelch-Nrf2 peptide fluorescence polarization, 1536-well; inhibition, % at 9.4 µM; 340,000 tested, 0.15% active; in the data active = inhibition above about 12%;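 note: human Keap1 Kelch domain with fluorescein labeled Nrf2 9mer peptide probe; 0% = neutral control wells and 100% = peptide positive control; higher means more block of Keap1 binding to Nrf2 peptide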
C-LANA FP – KSHV C-LANA DNA binding inhibition; MBP-C-LANA/FAM-LBS DNA binding, fluorescence polarization; inhibition, % at 9 µM; 340,000 tested, 0.078% active;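 active = highest replicate inhibition at or above 60% at 9 µM, even if other replicates fall short; inactive = all replicates below 60% inhibition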;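 note: 0% = neutral control wells and 100% = 4 µM acridine orange control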
EBNA-1 inhibitor – blocks EBNA-1 binding to DNA; EBNA-1 DNA binding, fluorescence polarization; inhibition, % at 14.8 µM; 300,000 tested, 0.34% active; AID 1950; in the data active = inhibition above about 28%
E coli Lon inh – E. coli protease La inhibition; P0A9M0; purified E. coli Lon protease, fluorescence polarization; inhibition, % at 7.94 µM; 360,000 tested, 0.42% active; AID 602123; in the data active = inhibition above about 13%, passing the limit was not always enough;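 note: 0% = enzyme with probe and DMSO and 100% = no enzyme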
Target sequence (P0A9M0 whole entry, looked up): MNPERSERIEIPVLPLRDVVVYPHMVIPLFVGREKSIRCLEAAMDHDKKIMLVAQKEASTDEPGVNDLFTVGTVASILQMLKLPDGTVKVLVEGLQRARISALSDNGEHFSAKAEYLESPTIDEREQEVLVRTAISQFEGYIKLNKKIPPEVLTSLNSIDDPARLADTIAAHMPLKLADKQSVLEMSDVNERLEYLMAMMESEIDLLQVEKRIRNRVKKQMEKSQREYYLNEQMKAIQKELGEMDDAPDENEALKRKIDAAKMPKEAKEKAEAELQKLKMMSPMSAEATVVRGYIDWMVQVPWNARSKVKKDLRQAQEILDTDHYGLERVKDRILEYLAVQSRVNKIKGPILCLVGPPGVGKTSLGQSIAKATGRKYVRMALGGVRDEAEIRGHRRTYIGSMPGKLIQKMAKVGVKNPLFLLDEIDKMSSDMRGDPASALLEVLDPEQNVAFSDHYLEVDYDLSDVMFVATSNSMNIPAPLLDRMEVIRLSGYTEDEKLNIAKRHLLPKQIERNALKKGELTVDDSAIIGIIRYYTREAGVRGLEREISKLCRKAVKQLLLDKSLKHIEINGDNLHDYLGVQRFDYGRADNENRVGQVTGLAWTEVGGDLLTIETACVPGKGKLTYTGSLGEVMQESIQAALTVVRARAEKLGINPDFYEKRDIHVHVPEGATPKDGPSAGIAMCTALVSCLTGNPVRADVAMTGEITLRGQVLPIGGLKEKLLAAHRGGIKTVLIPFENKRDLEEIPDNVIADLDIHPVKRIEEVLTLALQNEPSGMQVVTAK
E coli Lon conf – confirmation of E. coli Lon protease inhibitors; purified E. coli Lon, fluorescence polarization; 1,400 tested, 31% active; inhibition, % at 7.94 µM; AID 602230; shares compounds with E coli Lon inh; in the data active = inhibition above about 16%;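 note: 0% = enzyme with probe and DMSO and 100% = no enzyme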
* marks the source's active call; other numbers are inactive results; x = not tested or not shown; + = active, no number. Sampled rows, rich in hits. Any-hit rate of the full collection: about 0.85%.

SMILES	ZTA DNA inh	Keap1-Nrf2 PPI	C-LANA FP	EBNA-1 inhibitor	E coli Lon inh	E coli Lon conf
CC(C)(C)c1ccc(C(=O)NCC(=O)NCc2ccccn2)cc1	-19.8	4.2	-2.1	x	-0.4	x
CCOC(=O)c1nn(C)c(=S)n(C)c1=O	x	-3.1	-2.0	x	-9.7	x
Cc1cc2cc(CNC(=O)Nc3cccc(Cl)c3)ccc2n1C	0.5	-1.7	-0.3	7.8	40.2*	44.8*
O=C(Cn1nc(-c2ccc3c(c2)OCCO3)ccc1=O)Nc1ccc(N2CCOCC2)cc1	7.9	x	x	-0.2	x	x
CCN(C(=O)c1coc(=O)c(Br)c1)c1ccc2c(c1)OCO2	-12.8	1.8	13.0	-0.6	20.6*	4.3
Cc1ccc(-n2nc3c(=O)n(CC(=O)NCCCc4ccccc4)nc(C)c3c2C)cc1	7.4	4.2	-0.6	3.4	1.9	x
COC(=O)N1CCCC(c2cc(C(=O)Nc3ccccc3Cl)no2)C1 (centres undefined)	x	x	x	x	52.2*	0.9
COc1ccc(NC(=O)c2ccc(-c3ccc([N+](=O)[O-])cc3)o2)cc1	13.7	2.7	-0.7	-15.1	6.4	x
O=C(O)CN1C(=O)C(=O)N(Cc2ccc(Cl)cc2Cl)C1=O	-4.5	-2.8	4.2	-9.2	18.2*	16.8*
CCOc1ccc(NC(=O)COn2nnc3ccc(S(=O)(=O)N4CCOCC4)cc32)cc1	-4.2	1.4	0.5	-1.4	5.6	x
O=C1C=CC(=Nc2cccc3c2C(=O)c2ccccc2-3)O1	x	2.5	11.3	x	+	6.1
COc1ccccc1N1CCN(Cc2ccc(O)c3ncccc23)CC1	3.2	-4.4	-0.8	-1.7	15.2*	12.4
Cc1ccc(S(=O)(=O)c2cn(CC(=O)Nc3ccccc3)c3ccc(F)cc3c2=O)cc1	0.1	-1.1	-0.1	-11.4	6.4	x
COc1ccc(S(=O)(=O)N2CCOCC2)cc1NC(=O)CCCSc1ccccc1	x	x	x	x	-11.6	x
COc1cccc(NC(=O)CN(C)C(=O)Cc2n[nH]c(=O)c3ccccc23)c1	-0.5	-4.5	0.1	x	19.2*	-6.2
CC1=C/C(=C\c2ccc(Br)o2)C(=O)O1	-2.4	-6.5	27.3	-5.9	-3.2	x
Nc1ccccc1SCC(=O)Nc1ccc2c(c1)OCCO2	-0.8	-5.3	-2.4	-1.4	-3.5	x
NNC(=O)CNC(=O)c1ccccc1F	3.8	1.2	-0.2	-2.1	53.2*	-4.1
CC(=O)Nc1ccc(CN2C(=O)C(C)(C)ON=C2c2ccc(NC(C)=O)cc2)cc1	x	x	x	x	-19.4	x
COc1ccccc1N1CCN(Cc2ccc(OC)c(OC)c2OC)CC1	13.0	2.3	-1.1	13.1	-5.8	x
Fc1ccccc1CNc1nc(NCC2CC2)nc2ccsc12	x	x	x	x	12.3*	-5.8
COc1cc(/C=C/CN2CCC(C(=O)NC(c3ccc(F)cc3)c3ccc4ccccc4n3)CC2)ccc1OC(C)=O (centres undefined)	x	x	x	x	25.5*	1.0
O=C(CCNC(=O)C1CCN(S(=O)(=O)c2ccc(F)cc2)CC1)NCc1ccccc1Cl	0.8	-5.1	0.9	-0.2	16.9*	-10.5
Cc1c(C(=O)NCc2ccc3c(c2)cc(C)n3C)cccc1[N+](=O)[O-]	16.3	-3.5	0.2	-9.0	31.1*	3.9
CN(C)c1nc(N)nc(CSc2nnnn2-c2ccc(Cl)cc2)n1	x	x	x	x	-2.0	x
SMILES	ZTA DNA inh	Keap1-Nrf2 PPI	C-LANA FP	EBNA-1 inhibitor	E coli Lon inh	E coli Lon conf
Cc1ccc(CNC(=O)Nc2ccc(Cl)cc2)cc1	-14.1	-3.6	0.9	-4.0	-4.5	x
COC(=O)c1ccc(OC)c(CSc2nnc(-c3ccc(C)cc3)o2)c1	x	1.1	-1.4	x	8.8	x
CCN(CC(=O)NCc1cccs1)C(=O)c1ccc(S(=O)(=O)Nc2cccc(C)c2C)cc1	18.2	-2.9	-2.4	3.1	+	-16.7
CCNC(=S)N=Nc1c(O)[nH]c2ccc(C(C)C)cc12	8.6	-0.3	-0.3	-0.1	22.7*	20.5*
CCC(=O)Nc1nnc(CSCc2ccc(F)cc2)s1	8.2	-1.2	-0.1	4.9	3.1	x
Cc1cc(O)c(NC(=O)c2cccc([N+](=O)[O-])c2)cc1C	-0.2	0.6	0.6	8.1	-7.5	x
CC(C)(C)OC(=O)N(CCc1ccccc1)Cc1ccc(OCc2cccc(NC(=O)/C=C/c3ccccc3)c2)cc1	x	-4.7	0.5	x	15.4*	-7.3
C=CCN=c1scc(-c2ccc(F)cc2)n1/N=C/c1ccccn1	5.2	-7.2	-2.2	-0.4	9.8	x
